Screens from PubChem BioAssay.
The entries come from a sample that favours hits as a whole.
TcdB GH inh = blocks C. difficile toxin B glycohydrolase activity. TcdB glycohydrolase enzymatic assay, plate reader. AID 652162. inhibition, % at 9.99 µM. 350,000 tested, 0.24% active; in the data active = inhibition above about 10%
Target sequence (P18177 whole entry, looked up): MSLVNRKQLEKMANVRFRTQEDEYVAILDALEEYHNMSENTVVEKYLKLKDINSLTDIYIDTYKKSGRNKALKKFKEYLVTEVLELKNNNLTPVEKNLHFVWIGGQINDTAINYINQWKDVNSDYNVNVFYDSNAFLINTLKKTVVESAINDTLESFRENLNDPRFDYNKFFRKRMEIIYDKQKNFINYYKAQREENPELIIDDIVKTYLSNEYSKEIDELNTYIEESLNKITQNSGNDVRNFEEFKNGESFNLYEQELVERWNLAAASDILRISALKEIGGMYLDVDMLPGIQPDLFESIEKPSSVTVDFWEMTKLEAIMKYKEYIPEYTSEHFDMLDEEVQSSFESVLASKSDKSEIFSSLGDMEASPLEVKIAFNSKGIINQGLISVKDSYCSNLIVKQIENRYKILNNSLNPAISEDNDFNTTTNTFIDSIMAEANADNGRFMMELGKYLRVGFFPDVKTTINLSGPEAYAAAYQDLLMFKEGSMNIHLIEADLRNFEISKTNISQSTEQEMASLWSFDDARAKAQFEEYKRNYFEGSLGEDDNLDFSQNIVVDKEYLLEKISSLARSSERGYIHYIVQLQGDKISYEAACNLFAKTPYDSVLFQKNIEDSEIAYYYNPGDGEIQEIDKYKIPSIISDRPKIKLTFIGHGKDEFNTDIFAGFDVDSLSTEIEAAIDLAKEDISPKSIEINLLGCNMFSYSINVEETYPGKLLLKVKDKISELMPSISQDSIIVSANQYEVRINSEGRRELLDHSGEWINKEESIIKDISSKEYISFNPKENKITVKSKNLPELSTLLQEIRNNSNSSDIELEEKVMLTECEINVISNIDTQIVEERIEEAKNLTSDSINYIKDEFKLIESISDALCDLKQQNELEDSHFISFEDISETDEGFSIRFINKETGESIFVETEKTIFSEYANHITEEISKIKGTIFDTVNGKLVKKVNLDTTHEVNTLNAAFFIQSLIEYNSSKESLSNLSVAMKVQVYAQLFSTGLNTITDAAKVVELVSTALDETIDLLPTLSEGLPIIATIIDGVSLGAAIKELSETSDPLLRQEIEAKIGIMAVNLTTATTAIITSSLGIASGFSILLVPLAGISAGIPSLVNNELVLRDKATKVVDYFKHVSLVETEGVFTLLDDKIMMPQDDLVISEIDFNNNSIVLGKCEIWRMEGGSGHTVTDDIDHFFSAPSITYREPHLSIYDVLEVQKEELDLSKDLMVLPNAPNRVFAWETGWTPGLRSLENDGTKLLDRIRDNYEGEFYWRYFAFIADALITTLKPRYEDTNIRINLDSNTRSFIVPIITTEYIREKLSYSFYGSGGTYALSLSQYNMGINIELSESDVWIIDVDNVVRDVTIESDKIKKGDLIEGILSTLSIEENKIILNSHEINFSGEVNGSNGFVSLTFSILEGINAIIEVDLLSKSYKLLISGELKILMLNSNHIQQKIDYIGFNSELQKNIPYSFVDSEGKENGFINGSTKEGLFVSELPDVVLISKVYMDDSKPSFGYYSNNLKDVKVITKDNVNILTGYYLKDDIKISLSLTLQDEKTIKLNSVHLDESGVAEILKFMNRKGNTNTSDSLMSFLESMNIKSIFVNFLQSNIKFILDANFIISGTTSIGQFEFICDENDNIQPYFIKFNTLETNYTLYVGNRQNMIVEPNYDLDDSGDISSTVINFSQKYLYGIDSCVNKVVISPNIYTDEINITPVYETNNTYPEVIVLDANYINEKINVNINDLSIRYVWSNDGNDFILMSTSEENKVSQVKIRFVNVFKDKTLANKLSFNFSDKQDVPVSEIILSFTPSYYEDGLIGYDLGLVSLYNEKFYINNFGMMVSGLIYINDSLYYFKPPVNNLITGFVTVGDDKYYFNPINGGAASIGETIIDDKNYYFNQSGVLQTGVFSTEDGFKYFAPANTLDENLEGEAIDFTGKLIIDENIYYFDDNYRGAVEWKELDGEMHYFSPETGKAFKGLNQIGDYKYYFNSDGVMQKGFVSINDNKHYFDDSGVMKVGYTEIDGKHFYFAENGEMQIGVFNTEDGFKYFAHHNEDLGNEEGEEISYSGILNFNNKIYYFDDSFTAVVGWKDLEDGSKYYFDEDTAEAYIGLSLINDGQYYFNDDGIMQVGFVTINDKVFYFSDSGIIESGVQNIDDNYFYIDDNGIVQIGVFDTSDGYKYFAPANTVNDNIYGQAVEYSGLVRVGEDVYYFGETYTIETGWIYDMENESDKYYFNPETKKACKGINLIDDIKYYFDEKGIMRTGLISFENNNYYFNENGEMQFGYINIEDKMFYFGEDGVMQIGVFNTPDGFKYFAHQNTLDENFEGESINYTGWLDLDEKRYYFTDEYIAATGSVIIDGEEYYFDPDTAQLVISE
BoNT F protease = BoNT F light chain protease inhibition | Multiplex microsphere protease cleavage assay, flow cytometry | inhibition, % at 10 µM | 360,000 tested, 0.22% active; in the data active = inhibition above about 35%, passing the limit was not always enough; inconclusive = no clear call, values can overlap the other calls; note: plate controls were buffer without enzyme for full effect and enzyme alone for no effect
BoNT-A LC inh2 = BoNT A light chain protease inhibition; multiplex microsphere protease substrate cleavage, flow cytometry; inhibition, % at 10 µM; 360,000 tested, 0.17% active; AID 588499; note: plate controls were buffer without enzyme for full effect and enzyme alone for no effect
Autofluor counter = counter-screen for toxin protease inhibitors: compound fluorescence; compound autofluorescence counterscreen, microsphere flow cytometry; hits give high values; fluorescence intensity (no concentration beside the values); 360,000 tested, 3.1% active; AID 624483; in the data active = fluorescence intensity above about 16000; inconclusive = no clear call, values can overlap the other calls
Anthrax LF inh2 = anthrax lethal factor protease inhibition; 360,000 tested, 0.12% active; inhibition, % at 10 µM; AID 588501; multiplex microsphere protease cleavage assay, LF; P15917; note: plate controls were buffer without enzyme for full effect and enzyme alone for no effect
* marks the source's active call; other numbers are inactive results; ? = inconclusive; . = no result given. Cut-off read from the data, not from the text of the source, unless noted: active = inhibition above about 30%; inconclusive = no clear call, values can overlap the other calls; inactive = below that.

SMILES	TcdB GH inh	BoNT F protease	BoNT-A LC inh2	Autofluor counter	Anthrax LF inh2
COC(=O)n1c(=O)oc2cc(S(=O)(=O)N3CCOCC3)ccc21	.	12	4	20705*	-8
COc1cccc(NC(=O)N2CC(=O)N3[C@H](CO)[C@H](c4ccc(C#CCC5CCCC5)cc4)[C@H]3C2)c1	-1	.	.	.	.
CCOCC(=O)Nc1cc(-c2cn3cccnc3n2)ccc1C	2	-6	?	22267*	-2
CCOC(=O)c1c(C2COc3ccccc3O2)csc1NC(=O)c1ccco1 (stereo unspecified)	.	0	-1	21244*	0
COCCn1c(SCC(=O)Nc2ccc(S(=O)(=O)N3CCOCC3)cc2)nc2ccccc21	.	-4	?	23038*	-6
CN1CCN(C(=O)C[C@H]2C[C@H]3c4cc(NC(=O)Nc5ccc(C(F)(F)F)cc5)ccc4O[C@H]3[C@@H](CO)O2)CC1	1	.	.	.	.
C[C@H]1CN([C@@H](C)CO)C(=O)c2cc(NS(=O)(=O)c3cccs3)ccc2O[C@@H]1CN(C)S(=O)(=O)c1ccc(F)cc1	0	.	.	.	.
CCC(C)[C@H](NC(=O)NCc1ccccn1)C(=O)OC (stereo partly specified)	2	0	0	16131*	-7
Cc1ccc(CN(Cc2cccnc2)C(=O)CN2C(=O)COc3ccccc32)o1	1	-4	0	8126	-4
C[C@H]1CN([C@@H](C)CO)C(=O)Cc2cc(NC(=O)NC3CCCCC3)ccc2O[C@H]1CN(C)Cc1ccc(C(=O)O)cc1	-1	.	.	.	.
COc1ccc(S(=O)(=O)CCC(=O)NCCc2ccc(C)cc2)cc1	.	1	0	16185*	-4
Cc1ccc(Cl)cc1N1CCN(C(=O)C2CCC(=O)N2C(C)C)CC1 (stereo unspecified)	1	-1	0	5512	3
NC(=S)Nc1nc2ccccc2[nH]c1=O	0	.	.	.	.
C[C@@H]1CN([C@@H](C)CO)C(=O)Cc2cc(NS(C)(=O)=O)ccc2O[C@H]1CN(C)S(=O)(=O)c1ccc(Cl)cc1	0	.	.	.	.
O=C(Nc1sc2c(c1C(=O)O)CCCCC2)c1ccccc1	8	-3	-2	4582	-4
Cn1cnc(S(=O)(=O)N2CC[C@H]3[C@H](CO)Nc4ccc(-c5cccc(F)c5)cc4[C@H]32)c1	1	.	.	.	.
Cn1ncc2cc(NC(=S)NC(=O)c3ccccc3)ccc21	.	-7	-2	17054*	-2
Cc1ccccc1C(=O)NNC(=O)Cc1ccccc1	.	6	-1	7322	1
COc1cccc(S(=O)(=O)NCc2ccc(C(=O)NCc3ccco3)cc2)c1	.	-6	-6	25859*	1
N#C[C@H]1[C@@H](c2ccc(C#CC3(O)CCCC3)cc2)[C@@H](CO)N1C(=O)C1CCCC1	0	.	.	.	.
CCCNC(=O)c1c(N)n(-c2ccc3c(c2)OCO3)c2nc3ccccc3nc12	0	-1	?	21855*	-4
CCCc1cn(CC[C@@H]2CC[C@@H](NS(=O)(=O)c3ccc(-c4ccccc4)cc3)[C@H](CO)O2)nn1	0	.	.	.	.
CCN1[C@H](C(=O)Nc2ccccc2)[C@@H](CO)[C@@H]2Cn3c(ccc(-c4ccc(F)cc4)c3=O)[C@@H]21	0	.	.	.	.
COc1cccc(-c2cc(C(=O)Nc3cccc(O)c3)no2)c1	.	-5	-3	24356*	-2
Cc1nc2ccccc2c(=O)n1-c1nccs1	-8	7	0	5741	-2
SMILES	TcdB GH inh	BoNT F protease	BoNT-A LC inh2	Autofluor counter	Anthrax LF inh2
C[C@H]1CN([C@@H](C)CO)C(=O)c2cccc(NC(=O)NC3CCCCC3)c2O[C@H]1CN(C)Cc1ccc(C(=O)Nc2ccccc2N)cc1	0	.	.	.	.
CCn1c(SCC(=O)N/N=C/c2ccc(C)o2)nnc1-c1ccccc1	.	0	?	22380*	-2
O=C(C[C@@H]1CC[C@@H](NC(=O)CCN2CCCCC2)[C@H](CO)O1)NCc1ccc(Cl)c(Cl)c1	0	.	.	.	.
CCOc1ccc(C(=O)NC(C)CCc2ccccc2)cc1 (stereo unspecified)	-3	-8	-3	4025	13
O=S(=O)(c1ccccc1C(F)(F)F)N1CCN(S(=O)(=O)c2ccccc2C(F)(F)F)CC1	.	3	1	22001*	-3
CC(NC(=O)CCC(=O)NC(C)c1ccccc1)c1ccccc1 (stereo unspecified)	0	-12	-1	3204	4
Cc1ccc(CNC(=O)CCCOc2cc(=O)n(C)c3ccccc23)o1	.	-10	-1	6564	-8
O=C(NC12CC3CC(CC(C3)C1)C2)c1cccnc1	.	-1	0	10972	0
O=C(CSc1nc(C2CC2)nc2ccccc12)N1c2ccccc2Sc2ccccc21	.	1	2	22153*	-1
O=C(c1ccc2c(=O)n(-c3ccccc3)c(=O)[nH]c2c1)N1CCN(c2ccc(F)cc2)CC1	.	1	0	5921	-11
O=C(Nc1c(-c2ccccc2)nc2ccccn12)c1ccco1	.	0	?	22214*	1
O=C(Oc1c(Cl)cc(Cl)c2cccnc12)N1CCCCC1	.	-8	?	21476*	-1
CCc1ccc(CCC(=O)Nc2nccs2)o1	.	4	1	21884*	2
O=C(Nc1ccc2c(c1)OCO2)Nc1cnccn1	.	-5	-4	21245*	0
O=C(Nc1cccc(NC(=O)C2C3CC4OC(=O)C2C4C3)c1)c1ccccc1 (stereo unspecified)	0	-3	-1	3232	-1
c1ccc(OCc2nc(-c3cccs3)no2)cc1	.	-2	0	19681*	1
COCCCNC(=O)CCc1nc2cccnc2n1Cc1ccccc1	.	-2	0	23819*	-2
COc1cc(N2CCCC2)c(OC)cc1/C=C(/C#N)c1ccc(Br)cc1	.	-2	1	20296*	-1
Cc1ccc(S(=O)(=O)N(C)C[C@H]2Oc3ccc(NC(=O)Nc4ccc5c(c4)OCO5)cc3CC(=O)N([C@H](C)CO)C[C@H]2C)cc1	0	.	.	.	.
CCOC(=O)Cn1nnc(-c2ccc(S(C)(=O)=O)cc2)n1	.	-2	0	23651*	-2
O=C(Nc1ccc(-c2nc3ccccc3o2)cc1)c1cc(-n2cnnc2)ccc1Cl	.	-2	0	23846*	-1
CCOC(=O)c1cnn(CCOC(=O)c2cccs2)c1NC(=O)c1cccs1	.	3	1	22411*	0
CCOc1cccc(N2C(=O)CC(=O)NC2=O)c1	.	1	0	4775	1
Cc1nnc2n1N=CC=C(C(C)(C)C)S2	.	-3	-2	23527*	-13
O=c1cc(O)c2c(=O)n(C3CCCCC3)c3ccccc3c2o1	.	2	0	22987*	2
CNc1c([N+](=O)[O-])cnn1-c1ccccc1F	1	-3	-1	4313	3
O=C(Nc1ccc(Cl)cc1)N1CCSc2ccccc21	.	-1	1	23243*	0
CS(=O)(=O)c1ccc2nc(NC(=O)c3cccs3)sc2c1	.	-12	0	4395	2
